Most compounds without a hit are left out; they make up all but 6% or so of the library.
D1 ag – agonists of human D1 dopamine receptor. P21728. HEK293 T-REx D1 cells, calcium flux, agonist mode. activation, % at 2 µM. hit rate 1% among 360,000. AID 504660; in the data active = activation above about 30%
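Inducible HEK293 T-REx D1 cells, force-coupled to calcium signalling, were plated at 4000 cells/well with tetracycline and held overnight at 30 C. After no-wash calcium dye loading, compound-evoked calcium rise over 180 s flagged agonists.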
D3 antag – antagonists of human D3 dopamine receptor | P35462 | AID 652054 | hit rate 2.5% among 360,000 | D3R cells, DiscoveRx beta-arrestin luminescence, antagonist mode; active compounds read low | max response, negative = inhibition, %; in the data active = max response below about -50%; inconclusive = no clear call, values can overlap the other calls
Target sequence (P35462 whole entry, looked up): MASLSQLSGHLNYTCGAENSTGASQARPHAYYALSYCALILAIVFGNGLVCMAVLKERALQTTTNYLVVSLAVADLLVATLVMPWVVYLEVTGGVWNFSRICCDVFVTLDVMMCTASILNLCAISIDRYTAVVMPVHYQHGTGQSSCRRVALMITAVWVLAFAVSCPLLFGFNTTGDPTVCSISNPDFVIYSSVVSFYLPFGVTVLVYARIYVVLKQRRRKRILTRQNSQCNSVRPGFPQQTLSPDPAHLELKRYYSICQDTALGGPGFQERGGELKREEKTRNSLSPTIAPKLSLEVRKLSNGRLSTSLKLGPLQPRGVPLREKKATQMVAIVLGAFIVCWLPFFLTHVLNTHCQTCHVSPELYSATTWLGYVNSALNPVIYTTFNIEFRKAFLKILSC
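Cells plated overnight at 1500 cells/well, then exposed to library compounds with dopamine controls for 90 minutes at 37 degrees C. DiscoveRx reagent added for 30–60 minutes at room temperature; luminescence read, quantitative HTS format.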
D1 PAM – human D1 dopamine receptor positive modulation; HEK293 TREx D1 cells, calcium flux, dopamine EC20 potentiation; potentiation, % at 10 µM; hit rate 0.036% among 360,000; AID 504651; in the data active = potentiation above about 30%
D1 antagonist – blocks dopamine activation of the human D1 receptor | P21728 | activity change, negative = inhibition, % at 10 µM | HEK293 TREx D1 cells, calcium flux, dopamine EC80; active compounds read low | hit rate 3.2% among 360,000; in the data active = activity change below about -30%
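Tetracycline-induced HEK293 Trex D1 cells, force-coupled to calcium, dye-loaded; compounds added and read 180 s, then EC80 dopamine added and calcium flux tracked kinetically another 180 s.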
D3 ag – activates the human D3 dopamine receptor; D3R DiscoveRx beta-arrestin cells, luminescence, 90 min; max activation, %; hit rate 0.58% among 410,000; in the data active = max activation above about 30%
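Agonist-mode cell screen: cells plated at 1500/well and incubated overnight at 37 °C, then exposed to library compounds for 90 min at 37 °C. Detection reagent was added for 30–60 min at room temperature, and luminescence was read.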
Hits are given with their value; – = inactive; ? = inconclusive; · = no result shown; ! = not active in a repeat.

SMILES | D1 ag | D3 antag | D1 PAM | D1 antagonist | D3 ag
CCN(CC)C(=O)c1ccc(COc2ccc(Cl)c(C)c2)o1 | – | – | – | -30.6 | –
O=C(Cc1ccc(Cl)cc1Cl)Nc1ccc(OC(F)F)c(Cl)c1 | – | – | – | – | –
O=C(N/N=C/c1cccc([N+](=O)[O-])c1O)c1cccs1 | – | – | – | – | –
CC1COc2c(N3CCN(C)CC3)c(F)cc3c(=O)c(C(=O)O)cn1c23 (centres undefined) | – | -100 | – | – | –
CN(CCOc1ccccc1)CCOc1ccccc1 | – | -87.4 | – | – | –
O=C(COc1ccccc1O)Nc1ccc(Cl)cc1 | – | – | – | -36 | –
Cc1ccc(C)c(NC(=O)Cn2c(=O)n(CCCS(=O)(=O)C3CCCCC3)c(=O)c3ccccc32)c1 | – | · | – | – | –
CCCNC(=O)COC(=O)c1cccnc1Nc1ccccc1F | – | – | – | -32 | –
CC(C)(CNC(=O)Cc1ccc(Br)cc1)N1CCOCC1 | – | – | – | -37 | –
Cc1oc(-c2ccc(Cl)cc2)nc1Cn1c(=O)cc(C)c2c(C)nn(-c3ccccc3)c21 | – | · | – | – | –
CCOc1ccc(N(C(=O)CC(C)C)S(=O)(=O)c2ccc3c(c2)oc(=O)n3C)cc1 | – | · | – | – | –
CC(C)(C)c1ccc(-c2nnc(-c3ccccc3NC(=O)c3cccc(C(F)(F)F)c3)o2)cc1 | – | · | – | – | –
CC(=Nc1ccccc1O)c1sc2ccccc2c1O | 48.5 | – | – | – | –
CC1CCN(CCCn2c(=S)[nH]c3ccccc3c2=O)CC1 | – | – | – | – | –
O=C(c1cccs1)N1CCC(c2ccccc2)C1 (centres undefined) | – | -59.5 | – | -85.1 | –
CCCCCCCCCC(=O)N1c2ccccc2NC(=O)C1CC(=O)Nc1ccc(C(=O)O)cc1 (centres undefined) | 39 | – | – | – | –
OCCN1CCN(CC/C=C2/c3ccccc3CSc3ccccc32)CC1 | · | -104.6 | · | · | –
Cc1ccc(CN(Cc2ccco2)C(=O)COc2ccccc2C)cc1 | – | · | – | – | 36
COc1cc(Cl)c(C)cc1NC(=O)Cn1ncc2c(=O)oc3ccccc3c21 | – | · | – | – | –
N#C/C(=C/c1ccc(-c2ccc(S(=O)(=O)N3CCOCC3)cc2)o1)C(=O)NC1CC1 | · | – | · | · | –
O=C(Cn1nc(-c2ccccc2)ccc1=O)NCCN1CCN(c2cccc(Cl)c2)CC1 | – | -60 | – | – | –
CN(C)c1ccc(/C=C/c2cc[n+]([O-])cc2)cc1 | 73 | · | – | – | ·
CCOC(=S)SSC(=S)OCC | · | · | · | · | –
O=C(NCCc1ccc2c(c1)OCCO2)c1cccc(S(=O)(=O)N2CCCC2)c1 | – | – | – | – | –
Cc1nnc(SCC(=O)Nc2ccc(Br)cc2)[nH]c1=O | – | · | – | – | –
SMILES | D1 ag | D3 antag | D1 PAM | D1 antagonist | D3 ag
C(=C\c1ccccc1)/CN1CCN(C(c2ccccc2)c2nnnn2-c2ccc3c(c2)OCCO3)CC1 (centres undefined) | · | -74.5 | · | · | –
CC1=NOC(=O)/C1=C\c1ccc(-c2cc(Cl)ccc2Cl)o1 | – | -62.7 | – | – | –
O=C(Cc1ccccc1)Nc1nc(-c2cccs2)cs1 | – | – | – | -31 | –
COc1cc(C2CC(=O)Nc3c2c(C)nn3-c2nncc(-c3ccccc3)n2)cc(OC)c1OC (centres undefined) | – | · | – | – | –
CC(=O)N[C@@H](CCC(N)=O)C(=O)O | · | · | · | · | –
Cc1cccc(C)c1NC(=S)NNc1ncc(C(F)(F)F)cc1Cl | – | – | – | – | –
CN1CCN(C(=O)c2cc3c(c(-c4cccc(Br)c4)n2)[C@H](CCO)N(S(=O)C(C)(C)C)C3)CC1 (some centres undefined) | · | -50 | · | · | –
CN(Cc1ccccc1)C(=O)c1ccc2c(c1)N(Cc1ccc(Cl)cc1)C(=O)c1ccccc1S2=O (centres undefined) | – | · | – | – | –
Cc1ccc(Nc2c(-c3ccccn3)nc3cc(C)ccn23)cc1 | – | -88 | – | – | –
Cc1ccccc1NC(=O)COC(=O)c1ccc(S(C)(=O)=O)c([N+](=O)[O-])c1 | – | -98 | – | – | –
COc1cccc(NC(=O)Cn2c(=O)n(-c3ccc(C)cc3)c(=O)c3ccc(C(=O)NCc4ccco4)cc32)c1 | – | · | – | – | –
COc1ccc(NC(=O)CC2C(=O)N(c3ccc(C)cc3)C(=O)N2Cc2ccc(C)cc2)cc1 (centres undefined) | – | · | – | – | –
COCCn1c(=O)[nH]c2cc(C(=O)NCc3ccccc3)ccc2c1=O | – | – | – | – | –
COc1ccc(-c2nnc(SCC(=O)Nc3ccc(C)c(C)c3)s2)cc1 | – | · | – | – | –
O=[N+]([O-])c1ccccc1C=NNC(=S)NN=Cc1ccccc1[N+](=O)[O-] | · | -58.2 | · | · | –
CCCCOC(=O)c1ccc(NC(=O)c2ccc3c(c2)CCN3S(C)(=O)=O)cc1 | – | · | – | – | –
COc1cc(NC(=O)C(C)Oc2ccccc2)c(OC)cc1NC(=O)c1ccccc1 (centres undefined) | – | – | – | – | 36
Cc1cc(C)n(CCCNCC(O)c2ccccc2)n1 (centres undefined) | – | -64! | – | – | –
Cc1cc(NC(=O)CCS(=O)(=O)c2nc(-c3ccccc3)cc(C(F)(F)F)n2)no1 | – | – | – | – | –
COc1ccc(CNC(=O)CN2C(=O)c3ccc([N+](=O)[O-])cc3C2=O)cc1 | – | – | – | – | 31.5
Nc1nc2ccc([N+](=O)[O-])cc2[nH]1 | – | – | – | – | –
CC(C)(C)OC(=O)CNC(=O)c1[nH]cnc1C(=O)NCCCCCN | – | – | – | – | –
CC1CCC(NC(=O)CCC(=O)N2CC(C)Oc3ccccc32)CC1 (centres undefined) | – | -91.7 | – | – | –
COc1ccccc1NS(=O)(=O)c1cc([N+](=O)[O-])ccc1N/N=C/c1sc(N2CCOCC2)nc1-c1ccccc1 | 33 | -84 | – | – | –
Cc1cccc2cc(C(c3nnnn3Cc3ccc4c(c3)OCO4)N3CCCC3)c(=O)[nH]c12 (centres undefined) | – | -51.1 | – | – | –
SMILES | D1 ag | D3 antag | D1 PAM | D1 antagonist | D3 ag
C=CCC[C@@H](Cc1ccc(F)cc1)C(=O)OC[C@@H](Cc1c[nH]c2ccccc12)NC(=O)[C@@H](CC=C)CC(=O)N(CCO)Cc1ccccc1 | · | – | · | · | 40.7
CN1CCN(CCCN2c3ccccc3Sc3ccccc32)CC1 | · | · | · | · | –
COc1cc(-c2ccc3oc(-c4cccc(C)c4)c(C#CC4(O)CCCCC4)c3c2)cc(OC)c1OC | · | – | · | · | 42.0
CCc1nnc(NC(=O)CSc2nccn2Cc2ccc(F)cc2)s1 | – | · | – | – | –
O=S(=O)(c1ccc2c(c1)OCCO2)N1CCN(S(=O)(=O)c2ccc(Cl)cc2F)CC1 | – | · | – | – | ·
COc1cc(Cl)c(NC(=O)CN(C)S(=O)(=O)c2ccc3[nH]c4c(c3c2)CCCC4)c(OC)c1 | – | · | – | – | –
CCOC(=O)Nc1ccc2c(c1)N(CCCN(C)C)c1ccccc1CC2 | 38 | – | – | – | –

Source: PubChem BioAssay (National Center for Advancing Translational Sciences (NCATS))
